# Molecular target: T1, GST-Aq-NF-kB (Amphimedon queenslandica, UniProt A9Y5G7 2-389)
# T1 sequence: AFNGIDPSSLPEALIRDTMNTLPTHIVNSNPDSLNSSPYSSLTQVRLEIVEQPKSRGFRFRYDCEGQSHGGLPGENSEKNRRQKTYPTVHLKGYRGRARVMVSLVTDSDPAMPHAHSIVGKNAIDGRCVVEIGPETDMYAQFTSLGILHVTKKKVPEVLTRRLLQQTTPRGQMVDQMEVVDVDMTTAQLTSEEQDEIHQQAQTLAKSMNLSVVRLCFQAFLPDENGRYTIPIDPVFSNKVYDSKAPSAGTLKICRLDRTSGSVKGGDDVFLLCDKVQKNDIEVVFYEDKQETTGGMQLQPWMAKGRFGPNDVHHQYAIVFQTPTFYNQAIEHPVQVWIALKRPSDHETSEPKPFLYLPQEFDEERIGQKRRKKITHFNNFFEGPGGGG
# Assay: protein-binding microarray (PBM); PBM: ~300 nM protein, 6 mM HEPES pH 7.8, 80 mM KCl, 0.5 mM EDTA, 0.5 mM EGTA, 6% glycerol, 35 ng/ul poly-dIdC, 1% milk, 1 h, room temperature; Ap Aiptasia and Nv Nematostella (sea anemones) / Co Capsaspora / Aq Amphimedon (sponge) / Dm Drosophila / Hu human; RHD is the Rel homology domain; high values mean tight binding
# Settings: dsDNA, one strand shown
row,Sequence,binding signal
1,CCGATTAACATCATTTCCCTTGATGATGTTAATCGGGTCTTGATTCGCTTGACGCTGCTG,3.49 z-score
2,CCGATTAACATCACATCTTTCCCTGATGTTAATCGGGTCTTGATTCGCTTGACGCTGCTG,4.25 z-score
3,CCGATTAACATCATACAAGGGAGTGATGTTAATCGGGTCTTGATTCGCTTGACGCTGCTG,2.84 z-score
4,CCGATTAACATCATGCCCGGGAATGATGTTAATCGGGTCTTGATTCGCTTGACGCTGCTG,2.72 z-score
5,CCGATTAACATCAAATGTGGGAATGATGTTAATCGGGTCTTGATTCGCTTGACGCTGCTG,2.21 z-score
6,CCGATTAACATCAGTACGGGAAATGATGTTAATCGGGTCTTGATTCGCTTGACGCTGCTG,2.81 z-score
7,CCGATTAACATCAGGGAAAAGGATGATGTTAATCGGGTCTTGATTCGCTTGACGCTGCTG,2.41 z-score
8,CCGATTAACATCATGGTGGGAAATGATGTTAATCGGGTCTTGATTCGCTTGACGCTGCTG,1.9 z-score
9,CCGATTAACATCAACTGGGAAAATGATGTTAATCGGGTCTTGATTCGCTTGACGCTGCTG,1.65 z-score
10,CCGATTAACATCACTTTCCCAAATGATGTTAATCGGGTCTTGATTCGCTTGACGCTGCTG,1.54 z-score
11,CCGATTAACATCAGCTCCCCCCCTGATGTTAATCGGGTCTTGATTCGCTTGACGCTGCTG,3.99 z-score
12,CCGATTAACATCAGGGAAAGGGATGATGTTAATCGGGTCTTGATTCGCTTGACGCTGCTG,2.84 z-score
13,CCGATTAACATCAGGGACGGAAATGATGTTAATCGGGTCTTGATTCGCTTGACGCTGCTG,2.84 z-score
14,CCGATTAACATCAGGGACAAAAATGATGTTAATCGGGTCTTGATTCGCTTGACGCTGCTG,2.39 z-score
15,CCGATTAACATCAAGCGTTTCCCTGATGTTAATCGGGTCTTGATTCGCTTGACGCTGCTG,2.82 z-score
16,CCGATTAACATCAACTCGGGAAATGATGTTAATCGGGTCTTGATTCGCTTGACGCTGCTG,1.73 z-score
17,CCGATTAACATCAATTCCCGTACTGATGTTAATCGGGTCTTGATTCGCTTGACGCTGCTG,2.81 z-score
18,CCGATTAACATCAGGGGAGTGTATGATGTTAATCGGGTCTTGATTCGCTTGACGCTGCTG,2.89 z-score
19,CCGATTAACATCAGATTTCTCCCTGATGTTAATCGGGTCTTGATTCGCTTGACGCTGCTG,3.18 z-score
20,CCGATTAACATCACGGTGGGAAATGATGTTAATCGGGTCTTGATTCGCTTGACGCTGCTG,1.94 z-score

row,Sequence,binding signal
1,CCGATTAACATCATGGAGGGAGGTGATGTTAATCGGGTCTTGATTCGCTTGACGCTGCTG,1.34 z-score
2,CCGATTAACATCAATCGGGAAATTGATGTTAATCGGGTCTTGATTCGCTTGACGCTGCTG,2.1 z-score
3,CCGATTAACATCAACTTTCCCAGTGATGTTAATCGGGTCTTGATTCGCTTGACGCTGCTG,3.06 z-score
4,CCGATTAACATCATCTGGGAAAATGATGTTAATCGGGTCTTGATTCGCTTGACGCTGCTG,1.45 z-score
5,CCGATTAACATCAGGGAAAGGTATGATGTTAATCGGGTCTTGATTCGCTTGACGCTGCTG,3.59 z-score
6,CCGATTAACATCAAAGCATTCCCTGATGTTAATCGGGTCTTGATTCGCTTGACGCTGCTG,3.35 z-score
7,CCGATTAACATCATGTTGGGAAATGATGTTAATCGGGTCTTGATTCGCTTGACGCTGCTG,1.2 z-score
8,CCGATTAACATCAGGGAAAGGAATGATGTTAATCGGGTCTTGATTCGCTTGACGCTGCTG,2.97 z-score
9,CCGATTAACATCAACATGGGAATTGATGTTAATCGGGTCTTGATTCGCTTGACGCTGCTG,1.89 z-score
10,CCGATTAACATCAGGGAAAAGAATGATGTTAATCGGGTCTTGATTCGCTTGACGCTGCTG,3.22 z-score
11,CCGATTAACATCACCCAGTTCCCTGATGTTAATCGGGTCTTGATTCGCTTGACGCTGCTG,1.7 z-score
12,CCGATTAACATCAGACTGGGAAATGATGTTAATCGGGTCTTGATTCGCTTGACGCTGCTG,1.18 z-score
13,CCGATTAACATCACCTCTTTCCCTGATGTTAATCGGGTCTTGATTCGCTTGACGCTGCTG,2.52 z-score
14,CCGATTAACATCACCAGTTTCCCTGATGTTAATCGGGTCTTGATTCGCTTGACGCTGCTG,2.6 z-score
15,CCGATTAACATCATGGGGACGACTGATGTTAATCGGGTCTTGATTCGCTTGACGCTGCTG,2.64 z-score
16,CCGATTAACATCAGGGGTAGGTTTGATGTTAATCGGGTCTTGATTCGCTTGACGCTGCTG,2.1 z-score
17,CCGATTAACATCACCGCTTCCCTTGATGTTAATCGGGTCTTGATTCGCTTGACGCTGCTG,2 z-score
18,CCGATTAACATCACCTTGGGAAATGATGTTAATCGGGTCTTGATTCGCTTGACGCTGCTG,1.62 z-score
19,CCGATTAACATCACTCCCTAAAATGATGTTAATCGGGTCTTGATTCGCTTGACGCTGCTG,3.48 z-score
20,CCGATTAACATCAAGCCCCCCCCTGATGTTAATCGGGTCTTGATTCGCTTGACGCTGCTG,4.71 z-score
